Rows were chosen to be rich in hits. Some 3.1% of all compounds tested hit in one or more screens of this group.
TRb SRC2 PPI – inhibitors of human thyroid hormone receptor beta-SRC2 interaction. P10828. TRbeta-SRC2 peptide binding, fluorescence polarization; receptor liganded with 1 µM T3. Potency, µM (titrated, usually from 106 µM), for the others: at the top dose activity change, negative = inhibition, usual class: inhibitors. 280,000 compounds, 0.065% hits;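 also: plate controls were bound peptide for no effect and peptide without receptor for full effect; nearly all actives have a fitted effect of over 50% in size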
Target sequence (P10828 whole entry, looked up): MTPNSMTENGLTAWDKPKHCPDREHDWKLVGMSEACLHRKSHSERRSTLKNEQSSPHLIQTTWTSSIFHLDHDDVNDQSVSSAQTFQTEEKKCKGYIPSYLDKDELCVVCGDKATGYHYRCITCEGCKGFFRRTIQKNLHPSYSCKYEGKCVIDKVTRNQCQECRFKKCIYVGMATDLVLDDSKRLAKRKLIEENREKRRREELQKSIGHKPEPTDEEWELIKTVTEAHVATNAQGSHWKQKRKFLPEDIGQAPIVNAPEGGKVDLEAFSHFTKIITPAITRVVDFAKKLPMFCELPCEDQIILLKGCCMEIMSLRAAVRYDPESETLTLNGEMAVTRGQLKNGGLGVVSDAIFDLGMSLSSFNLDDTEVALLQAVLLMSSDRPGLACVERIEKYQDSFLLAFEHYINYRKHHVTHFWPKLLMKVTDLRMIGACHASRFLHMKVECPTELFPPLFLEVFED
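Human TRb ligand-binding domain (0.6 uM) is mixed with 20 nM Texas Red SRC2 peptide and 1 uM T3; after compound addition and 5 hr at ambient temperature, polarization is measured and normalized to unbound and bound controls.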
Tau ThT inhib – inhibitors of human tau fibril formation, thioflavin T binding | 270,000 compounds, 2.1% hits | Potency, µM (doses to about 57.4 µM), for the others: at the top dose activity, negative = inhibition, most hits filed as inhibitors | recombinant tau K18 P301L, heparin-induced fibrillization, ThT fluorescence | AID 1460; also: nearly all actives have a fitted effect of over 55% in size
Target sequence (P10636 561-689 P618L limits assumed): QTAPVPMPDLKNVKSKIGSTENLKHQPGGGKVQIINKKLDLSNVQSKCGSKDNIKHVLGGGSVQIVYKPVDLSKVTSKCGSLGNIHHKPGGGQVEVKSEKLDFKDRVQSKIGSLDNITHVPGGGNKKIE
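Recombinant human tau K18 fragment […] carrying P301L, 15 uM unlabeled plus 0.24 uM Alexa 594-labeled, was fibrillized with 20 uM heparin in 100 mM sodium acetate pH 7 for 6 hr at 37 C; 30 uM ThT fluorescence read after 1 hr.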
Tau fluor counter – counter-screen for tau fibril formation inhibitors | Potency, µM (top dose mostly 57.7 µM), for inactives: at the top dose activity change, negative = decrease | 280,000 compounds, 0.93% hits | tau K18 P301L (four-repeat tau fragment) Alexa594 fluorescence, heparin fibrillization | AID 1463; also: nearly all actives have a fitted effect of over 55% in size
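Human K18 P301L tau (15 uM unlabeled plus 0.24 uM Alexa 594-labeled, final) in 100 mM sodium acetate pH 7 was mixed with compound and 20 uM heparin and incubated 6 hr at 37 C.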
TexasRed fluor – Texas Red fluorescence interference in TRb-SRC2 counter-screen; TRb/SRC2 Texas Red total fluorescence interference; Potency, µM (highest dose often 106 µM), for inactives: top-dose fluorescence change, negative = quenching; 280,000 compounds, 0.29% hits; AID 1479; active = well fitted curve in either direction with a large enough effect; inconclusive = small, poorly fitted or top-dose-only effect
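Human TRb ligand-binding domain at 0.6 uM with 20 nM Texas Red SRC2 peptide in Tris buffer containing 1 uM T3 and 5% DMSO, incubated with compound 5 h at ambient temperature. Total fluorescence (555/632 nm) calculated as parallel + 2 × perpendicular.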
Tau FP inhib – inhibitors of human tau fibril formation; AID 1468; Potency, µM (top dose mostly 57.7 µM), for inactives: at the highest dose activity, negative = inhibition, most hits filed as inhibitors; 280,000 compounds, 0.39% hits; K18 P301L tau heparin fibrillization, Alexa594 FP, 6 h; P10636; also: nearly all actives have a fitted effect of over 55% in size
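FP of Alexa 594-tau after heparin (20 uM) induction. Substrate: human K18 P301L, 15 uM unlabeled, 0.24 uM labeled. Buffer 100 mM sodium acetate pH 7. 6 hr, 37 C.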
Active calls of the source: *; ? = inconclusive; nt = no result given; [ ] = remark or other dose. Unless noted, calls follow the shape of the dose curve; as a rule, active = well fitted curve in the direction sought with a large enough effect; inconclusive = small, poorly fitted or top-dose-only effect, or another doubt; inactive = no such curve, though single readings can be large; an effect the other way counts as inactive or inconclusive. Unless noted, % is scaled to controls: 0 for no effect and ±100 for the full control effect; potency is read from the fitted curve at half-maximal effect.

SMILES | TRb SRC2 PPI | Tau ThT inhib | Tau fluor counter | TexasRed fluor | Tau FP inhib
COc1ccc(NC(=O)N2CCOc3ccc(Cl)cc32)cc1 | 1.3% | -9.7% | 8.91µM*[quencher] | ? | 13.6%
Cc1ccc(Cl)c2c1N[C@@H](c1ccc(C(=O)O)cc1)[C@H]1CC=C[C@@H]21 | -0.5% | ? | -15.5% | -8.8% | -6.5%
CCCNC(=O)c1c[nH]c2ccc(S(=O)(=O)N(C)c3ccc(OCC)cc3)cc2c1=O | 0.0% | -1.9% | ? | -7.0% | 14.1µM*
CCOC(=O)c1c(NC(=O)c2c(C(=O)O)cccc2[N+](=O)[O-])sc(C)c1C | 5.1%[53 µM] | ? | -8.5% | -1.5%[53 µM] | -0.1%
O=C(NCCc1csc2nc(-c3ccccc3F)nn12)c1ccco1 | 7.1% | 2.2% | 0.8% | -1.2% | -1.7%
C=C(C)C(=O)OCCCCCCCCCCCCCCCC | -3.2%[201 µM] | nt | nt | -2.3%[201 µM] | nt
CC(=O)Nc1ccc(NC2=C(Cl)C(=O)c3ccccc3C2=O)cc1 | 0.7% | 2µM* | 2.24µM*[quencher] | -2.9% | 10µM*
CCCC(=O)N1c2ccccc2C(=C2SC(C(=O)OC)=C(C(=O)OC)S2)C(=S)C1(C)C | -19.2% | 2.24µM* | ? | -0.2% | ?
Cc1ccc(C)c(CSc2nc3ccncc3n2CC(=O)Nc2ccc(N(C)C)cc2)c1 | 0.5% | ? | 10µM*[quencher] | 0.8% | ?
CCOC(=O)c1cc(C(=O)OCC)c2cccc(C)n2c1=O | 7.4% | -5.6% | -3.2% | -3.4% | -6.7%
Cc1cnc(C(=O)Nc2ccc(N3CCN(C(=O)OC(C)(C)C)CC3)cc2)cn1 | -5.9% | 1.78µM* | -20.5% | -0.1% | -6.6%
O=C(C1=C(O)C(=O)N(c2ncccn2)C1c1ccc(Cl)cc1)c1ccco1 (configuration not stated) | nt | -11.6% | -6.4% | nt | 2.3%
O=C(CSc1ccc(-c2ccccn2)nn1)c1ccc([N+](=O)[O-])cc1 | -3.3% | 15.8µM* | -27.6% | -8.8% | 2.4%
CCCCCCCCCC[N+](C)(C)Cc1ccccc1 | 4.1%[201 µM] | nt | nt | -0.6%[201 µM] | nt
C/C(CCC1CC(C)OC1=O)=N/Nc1nc(-c2ccccc2)cs1 (configuration not stated) | 4.3% | 28.2µM* | ? | -1.9% | ?
Cc1cc(Nc2cccc(C(F)(F)F)c2)nc2ccc(NC(=O)Cc3ccc(Cl)cc3)cc12 | 8.6% | ? | 7.94µM*[quencher] | -1.2% | ?
O=S(=O)(c1ccc(Cl)cc1)N1CCC(N2CCOCC2)CC1 | -10.9% | -15.4% | -9.4% | 0.5% | -4.4%
CCNC(=O)NC(=O)COC(=O)CCCSc1nc2ccccc2s1 | 2.9% | -0.3% | -4.9% | 2.0% | 5.8%
C1=C(CCNc2ncnc3c2[nH]c2ccccc23)CCCC1 | -4.8% | ? | 15.8µM*[quencher] | ? | -4.6%
O=C1CCCC2CCCCN12 (configuration not stated) | -0.6%[201 µM] | 0.7%[186 µM] | 2.5%[186 µM] | -1.8%[201 µM] | 9.7%[186 µM]
Cc1c(Cl)cccc1NC(=O)CSc1ncnc2c1sc1ccccc12 | 2.4% | 0.8% | 2.8% | -1.7% | -15.9%
O=C(COC(=O)c1cc(-c2ccccc2)nc2ccccc12)c1ccc(Br)cc1 | -2.0% | -5.8% | -19.3% | 3.7% | ?
C(=N\Nc1nc2ccccc2[nH]1)/c1cccc2cccnc12 | -1.0% | 4.47µM* | ? | -9.5% | 7.8%
CCc1ccc(-c2nn(CC(=O)NC3CCCC3)c3c2cnc2ccc(C)cc23)cc1 | 0.6% | 1.5% | -1.0% | -7.5% | ?
Cc1ccc2c(c1)/C(=C/c1ccco1)C(=O)N2 | -0.6% | 11.2µM* | -21.4% | -1.4% | 2.6%
SMILES | TRb SRC2 PPI | Tau ThT inhib | Tau fluor counter | TexasRed fluor | Tau FP inhib
Cc1cnc(C(=O)Nc2ccc(F)cc2)cn1 | 8.8% | 3.5% | 2.2% | -3.6% | -6.6%
Cc1c(Cl)cccc1-n1ncc(C(=O)N2CCc3ccccc3C2)c1C1CCN(C(=O)OC(C)(C)C)CC1 | 6.7% | -8.8% | 4.4% | -3.1% | 2.0%
CCOC(=O)c1ccc(NC(=O)Cn2cc(C(=O)c3cccs3)c3ccccc32)cc1 | 2.5% | -11.1% | ? | 0.7% | 15.8µM*
O=C(NC1CCS(=O)(=O)C1)c1cccnc1 (configuration not stated) | -3.5% | -3.1% | -12.9% | -0.7% | ?
CC1=NN(CCC#N)C(=O)/C1=C/c1ccc(N(C)C)cc1 | -3.9% | 25.1µM* | -10.4% | -3.0% | -7.4%
C/C(=N\NC(=S)Nc1cc(S(=O)(=O)N2CCOCC2)ccc1Cl)c1ccccc1F | -2.0% | -7.9% | -28.8% | -1.9% | 10.8%
CN(C)S(=O)(=O)c1ccc(C(=O)NCCN2C(=O)S/C(=C\c3cccnc3)C2=O)cc1 | -6.8% | 1.6% | 3.0% | -1.9% | -2.8%
Cc1ccc(N2C(=O)[C@@H]3[C@H](C2=O)C2c4ccccc4C=NN2[C@@H]3C(=O)c2ccc(Cl)cc2)cc1 (some centres not stated) | -1.3% | -3.4% | 1.0% | -2.5% | -6.2%
Cc1ccc(NC(=O)c2ccccc2[N+](=O)[O-])nc1 | -4.1% | -5.7% | -9.9% | -2.8% | -4.7%
S=C(NCc1ccc2c(c1)OCO2)Nc1ccc(-c2nc3ccccc3[nH]2)cc1 | -2.9% | ? | 12.6µM*[quencher] | -2.6% | ?
O=C(O)c1cccc(NC(=O)c2cccc(S(=O)(=O)Nc3cccc(F)c3)c2)c1 | ? | 0.1% | 1.1% | 0.316µM*[quencher] | 1.7%
Cc1cc(C)c2c(=O)n(CC(=O)N3CCC(Cc4ccccc4)CC3)sc2n1 | 0.5% | 12.6µM* | -21.6% | -1.0% | 11.2µM*
O=c1c(C(c2ccc(Cl)cc2)c2c(O)nc3n(c2=O)CCCS3)c(O)nc2n1CCCS2 | 2.8% | 11.2µM* | -27.6% | -1.1% | ?
O=[N+]([O-])c1ccc(NCCCN2CCOCC2)c([N+](=O)[O-])c1 | -2.9% | ? | -10.9% | -2.1% | -17.9%
COc1cc(OC)c(NC(=O)NCc2cccn2Cc2ccccc2)cc1Cl | -8.6% | -17.0% | 14.1µM*[quencher] | -2.7% | -11.3%
Cc1[nH]c2ccccc2c1C(=O)C(=O)N1CC=C(c2ccccc2)CC1 | -0.4% | 2.9% | -1.7% | -2.4% | 2.8%
O=C(c1ccco1)[C@@H]1[C@@H]2C(=O)N(c3ccc(Br)cc3)C(=O)[C@@H]2C2c3ccccc3C=CN21 (some centres not stated) | -8.8% | 20µM* | -29.2% | 0.7% | -17.9%
Cc1ccc(NS(=O)(=O)c2ccc3[nH]c4c(c3c2)CCCC4)c(C)c1 | 4.7% | 3.9% | ? | ? | 14.4%
CCC(=O)Oc1ccc(-c2nc3ccccc3c(=O)o2)cc1 | -8.1% | ? | -6.0% | 1.0% | -5.3%
O=S(=O)(Nc1nc2ccccc2nc1Nc1ccc2c(c1)OCCO2)c1cccs1 | 0.3% | 12.6µM* | ? | -18.8% | 14.7%
O=C1CSc2ccc(C(=O)Nc3cccc(S(=O)(=O)Nc4ccc(Br)cc4)c3)cc2N1 | 7.7% | 6.2% | 10µM*[quencher] | 1.7% | 17.8µM*
CC(=O)Nc1ccc(C2Sc3ccccc3NC3=C2C(=O)c2ccccc23)cc1 (configuration not stated) | 3.3% | ? | 11.2µM*[quencher] | -4.7% | ?
CC1=NN(c2ccccc2)C(=O)/C1=C/c1cc2cc(C)ccc2nc1N1CCCCC1 | ? | ? | ? | -1.6% | -8.7%

Compound activity (PubChem)
